# Experimental data reported in the supplement of paper PMC3545927.
# The list shows a part of the results. No count for the full screen is at hand.
# Target: furin, P09958
# Experiment: furin cleavage Z-score vs untreated control; higher = more cleavage, active = 3.5 or more, inactive = 1 or less, 8 variable residues between constant flanks
# In short: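 Purified furin cleaved 8-mer peptides that were fused to a cDNA oligonucleotide and held on magnetic beads by their N-terminus. Each 0.01 ml reaction used a 1:10 enzyme:substrate ratio in 50 mM HEPES pH 7.5 with CaCl2 and NaCl and ran 7.5, 15 or 30 min. Released DNA was adapter-tagged by PCR and sequenced, and read counts gave abundance. The cleavage Z-score came from log counts against furin-free reactions, lowess-adjusted and scaled by median absolute deviation.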
# Sequence of furin, P09958 (P09958 whole entry): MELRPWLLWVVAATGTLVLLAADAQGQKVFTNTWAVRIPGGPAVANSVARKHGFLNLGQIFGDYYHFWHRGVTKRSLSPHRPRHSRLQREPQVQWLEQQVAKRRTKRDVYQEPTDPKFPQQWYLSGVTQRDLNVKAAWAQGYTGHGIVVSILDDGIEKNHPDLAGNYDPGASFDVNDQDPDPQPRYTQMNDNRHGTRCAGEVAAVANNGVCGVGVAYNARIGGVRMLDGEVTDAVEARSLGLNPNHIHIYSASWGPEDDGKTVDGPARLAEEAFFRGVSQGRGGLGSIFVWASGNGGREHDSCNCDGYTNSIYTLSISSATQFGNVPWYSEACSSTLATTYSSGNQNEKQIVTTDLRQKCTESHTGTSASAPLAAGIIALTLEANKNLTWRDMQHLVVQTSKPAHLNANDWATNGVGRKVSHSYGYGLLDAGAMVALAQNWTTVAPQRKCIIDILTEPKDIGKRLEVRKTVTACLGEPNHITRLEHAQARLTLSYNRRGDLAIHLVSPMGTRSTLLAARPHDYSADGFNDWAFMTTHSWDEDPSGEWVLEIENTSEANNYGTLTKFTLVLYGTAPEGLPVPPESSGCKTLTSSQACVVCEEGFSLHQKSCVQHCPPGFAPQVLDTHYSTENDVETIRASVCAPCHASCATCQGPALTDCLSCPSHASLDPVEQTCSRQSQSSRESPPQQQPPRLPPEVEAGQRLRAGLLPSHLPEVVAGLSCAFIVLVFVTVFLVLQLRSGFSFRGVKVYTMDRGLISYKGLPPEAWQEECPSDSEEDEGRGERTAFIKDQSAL
Sequence,furin cleavage Z-score (7.5 min),furin cleavage Z-score (15 min),furin cleavage Z-score (30 min)
CADSDAESYSAGNASASA [HC1350],-0.915 (inactive),-2 (inactive),-1.07 (inactive)
CAHTPCSAHLAGNASASA [HC2475],-0.788 (inactive),-1.31 (inactive),-0.643 (inactive)
CARPARSGGPAGNASASA [FS-2735],-0.759 (inactive),-1.01 (inactive),-0.741 (inactive)
CARPARLVPAAGNASASA [FS-2398],-0.162 (inactive),-1.02 (inactive),-0.581 (inactive)
CARPARSVSKAGNASASA [FS-2498],4.36 (active),6.03 (active),6.77 (active)
CAAQKRSVGSAGNASASA [FS-2626],0.58 (inactive),0.683 (inactive),-0.853 (inactive)
CARPARSVGSAGNASASA [FS-2736],6.91 (active),7.69 (active),6.7 (active)
CATHSRKKRQAGNASASA [FS-201],8.08 (active),7.91 (active),8.14 (active)
CAEMKRKKRVAGNASASA [FS-1521],6.73 (active),7.44 (active),8.54 (active)
CAWNKRKKRQAGNASASA [FS-968],13.9 (active),14.4 (active),10.5 (active)
CAKKHKKKRVAGNASASA [FS-1538],-1.41 (inactive),-0.885 (inactive),0.391 (inactive)
CASTPCSDHLAGNASASA [HC2531],0.0703 (inactive),0.929 (inactive),-0.421 (inactive)
CAKPARYRRGAGNASASA [FS-813],12.3 (active),12.4 (active),9.69 (active)
CARPARDEGGAGNASASA [FS-2050],-0.0204 (inactive),-1.47 (inactive),-0.304 (inactive)
CARPARYRRGAGNASASA [FS-861],11.5 (active),11.1 (active),8.69 (active)
CAERGFFYTPAGNASASA [EK9],-0.00549 (inactive),-1.03 (inactive),-0.153 (inactive)
CAVVCCSMSFAGNASASA [HC2087],-0.658 (inactive),0.464 (inactive),-0.984 (inactive)
CAEKVTSTWVAGNASASA [HC2174],-0.438 (inactive),1.1,-0.0879 (inactive)
CACCRRKRRNAGNASASA [FS-1188],10.9 (active),10.1 (active),9.12 (active)
CAEGQRKRRNAGNASASA [FS-19],11.4 (active),10.7 (active),8.22 (active)
CAGCTTPCSGAGNASASA [HC1956],-0.873 (inactive),-0.658 (inactive),-0.0577 (inactive)
CAGGAARALAAGNASASA [HC233],0.841 (inactive),-0.114 (inactive),-0.813 (inactive)

Sequence,furin cleavage Z-score (7.5 min),furin cleavage Z-score (15 min),furin cleavage Z-score (30 min)
CAWTPCSGSWAGNASASA [HC1828],-0.899 (inactive),-0.739 (inactive),-0.599 (inactive)
CAEVVTSEWVAGNASASA [HC2212],0.969 (inactive),-0.725 (inactive),-0.598 (inactive)
CATTPCSISWAGNASASA [HC1884],1.02,2.64,0.615 (inactive)
CARSDRSVPSAGNASASA [FS-2236],-0.464 (inactive),-1.02 (inactive),-0.799 (inactive)
CARSIRSSQNAGNASASA [FS-2806],3.82 (active),4.88 (active),5.06 (active)
CARSIRSTGSAGNASASA [FS-1971],8.51 (active),7.83 (active),8.71 (active)
CARSIRSVAIAGNASASA [FS-3081],-0.459 (inactive),0.367 (inactive),2.74
CAGEVPSTEDAGNASASA [HC1096],-0.773 (inactive),-0.136 (inactive),0.506 (inactive)
CAPTPCSAHLAGNASASA [HC2479],-0.112 (inactive),0.764 (inactive),1.86
CAFAPTLWARAGNASASA [HC1578],0.686 (inactive),-1.55 (inactive),0.247 (inactive)
CAAKSKFGYGAGNASASA [HC1419],0.282 (inactive),0.423 (inactive),0.234 (inactive)
CAHSKRRVRDAGNASASA [FS-663],13.2 (active),12.9 (active),9.58 (active)
CAHSSRPVRDAGNASASA [FS-1594],6.49 (active),7.91 (active),7.38 (active)
CAHSKRKISWAGNASASA [FS-2865],1.39,0.543 (inactive),1.88
CAAKSRPKRRAGNASASA [FS-641],10.7 (active),12 (active),8.13 (active)
CAMSKRDVLDAGNASASA [FS-2873],-0.828 (inactive),-0.533 (inactive),-0.677 (inactive)
CAKIARPKKRAGNASASA [FS-40],0.288 (inactive),-0.123 (inactive),-0.964 (inactive)
CAADVIPVRRAGNASASA [HC729],-0.626 (inactive),1.64,0.64 (inactive)
CAAKSRPVRGAGNASASA [FS-523],6.42 (active),5.25 (active),5.42 (active)
CAGCTWMNSTAGNASASA [HC436],0.97 (inactive),0.0364 (inactive),1.16
CAAAGQLDLSAGNASASA [HC1641],-0.412 (inactive),0.71 (inactive),-1.04 (inactive)
CAEVNTSTWVAGNASASA [HC2201],0.639 (inactive),0.541 (inactive),1.06
